Measured values as given in the supplement of paper PMC4022240.
± gives the standard deviation.

T1: HaloTag-ATRX ADD domain (163-292)
T1 chain: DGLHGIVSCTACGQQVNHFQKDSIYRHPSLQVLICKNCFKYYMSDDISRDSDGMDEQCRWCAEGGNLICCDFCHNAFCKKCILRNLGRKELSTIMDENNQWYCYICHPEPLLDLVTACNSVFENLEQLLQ


Legend:
Assay in all cases: peptide microarray binding signal (635 nm), min-max normalized on array (fraction of array maximum); higher = stronger binding
Details in all cases: peptide region: Unmod H2B variant
[1] = target: T1, HaloTag-ATRX ADD domain (163-292)
Procedure, shortened: (§1)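 Binding signal is the mean intensity of triplicate spots, min-max scaled within each library. Histone 13-mer peptide–cellulose conjugates were spotted in triplicate on nitrocellulose with a Cy3 tracer and blocked overnight at 4°C. Probing lasted 1 h at 4°C, either with biotin-labelled HaloTag reader fusions (10 nM to 1 μM) and streptavidin-Alexa Fluor 647 or with rabbit histone antibodies (1:10,000 to 1:2,000) and anti-rabbit Alexa 647. An Axon GenePix 4000B read signal at 635 nm and misprints at 532 nm.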

[2] = target: HaloTag-ING2 PHD (mouse Ing2 200-280)
Procedure, shortened: as §1

[3] = target: anti-H3K4me3 antibody ab8580
Procedure, shortened: as §1

[4] = target: anti-H3K9me3 antibody ab8898
Procedure, shortened: as §1

[5] = binder concentration: 1:2,000 dilution
[6] = binder concentration: 1:10,000 dilution

Row | Binder | peptide microarray binding signal ([1]; binder concentration: 50 nM) | peptide microarray binding signal ([1]; binder concentration: 500 nM) | peptide microarray binding signal ([2]; binder concentration: 10 nM) | peptide microarray binding signal ([2]; binder concentration: 100 nM) | peptide microarray binding signal [3, 5] | peptide microarray binding signal [3, 6] | peptide microarray binding signal [4, 5] | peptide microarray binding signal [4, 6]
1 | PELAKSAPAPKKG [Unmod H2B variant P E L A K S A P A P K K G] | 0.00618 ± 0.00062 | 0.0121 ± 0.001 | 0.0037 ± 8.6e-05 | 0.0085 ± 0.0029 | 0.0013 ± 0.00034 | 0.0028 ± 0.00029 | 0.000951 ± 7.1e-05 | 0.00133 ± 8.2e-05
2 | KAQKKDGKKRKRS [Unmod H2B variant K A Q K K D G K K R K R S] | 0.0176 ± 0.012 | 0.00876 ± 0.00031 | 0.00275 | 0.00461 ± 0.00031 | 0.000415 ± 4.2e-06 | 0.00103 ± 2.1e-05 | 0.000227 | 0.000692 ± 7.3e-06
3 | APKKGSKKAITKA [Unmod H2B variant A P K K G S K K A I T K A] | 0.00592 ± 0.00021 | 0.00971 ± 0.00064 | 0.00239 ± 4.7e-05 | 0.00248 ± 6.3e-05 | 0.000264 ± 2.8e-06 | 0.00114 ± 3e-05 | 0.000302 ± 3.1e-06 | 0.000634 ± 1.2e-05
4 | EGKKRKRTRKESY [Unmod H2B variant E G K K R K R T R K E S Y] | 0.00661 ± 0.00023 | 0.0101 ± 0.00031 | 0.00251 ± 0.00012 | 0.00326 ± 0.0001 | 0.000378 ± 3.9e-06 | 0.000913 ± 1.6e-05 | 0.000302 ± 1.5e-05 | 0.000404 ± 4.4e-06
5 | PEPSKSAPAPKKG [Unmod H2B variant P E P S K S A P A P K K G] | 0.00618 ± 0.00016 | 0.0115 ± 0.0012 | 0.00406 ± 0.00015 | 0.0137 ± 0.0011 | 0.000963 ± 6.3e-05 | 0.00126 ± 9.4e-05 | 0.000453 ± 7.5e-06 | 0.000923 ± 9.6e-06
6 | VHPDTGISSKAMG [Unmod H2B variant V H P D T G I S S K A M G] | 0.009373 ± 4.6e-05 | 0.0173 ± 0.0018 | 0.0154 ± 0.0017 | 0.0346 ± 0.0034 | 0.00563 ± 0.0004 | 0.00964 ± 0.0005 | 0.00272 ± 6.5e-05 | 0.00283 ± 4.9e-05
7 | VPKKGSKKAINKA [Unmod H2B variant V P K K G S K K A I N K A] | 0.00639 ± 0.00069 | 0.0081 ± 0.00015 | 0.00263 ± 3.9e-05 | 0.0056 ± 0.00078 | 0.000529 ± 4.2e-05 | 0.000856 ± 8.9e-06 | 0.000196 ± 2.1e-06 | 0.000461 ± 8.7e-06
8 | DGKKRKRSRKESY [Unmod H2B variant D G K K R K R S R K E S Y] | 0.00834 ± 0.00013 | 0.00714 ± 0.00021 | 0.00221 ± 3.8e-05 | 0.00454 ± 0.00011 | 0.000623 ± 2e-05 | 0.000628 ± 6.7e-06 | 0.000151 ± 1.6e-06 | 0.000461
9 | KRSRKESYSIYVY [Unmod H2B variant K R S R K E S Y S I Y V Y] | 0.00561 ± 0.00019 | 0.0029 ± 0.00042 | 0.00179 ± 4.2e-05 | 0.000496 ± 9.7e-06 | 0.00051 ± 7.5e-05 | 0.000685 ± 1.5e-05 | 0.000227 ± 4.1e-06 | 0.000634 ± 1.2e-05
10 | PEPVKSAPVPKKG [Unmod H2B variant P E P V K S A P V P K K G] | 0.007868 ± 4.2e-05 | 0.0166 ± 0.00043 | 0.00889 ± 0.00055 | 0.0274 ± 0.0037 | 0.00279 ± 0.00019 | 0.00251 ± 0.00026 | 0.000997 ± 6.3e-05 | 0.00144 ± 5.1e-05
11 | ISKKGFKKAVVKT [Unmod H2B variant I S K K G F K K A V V K T] | 0.00683 ± 0.00024 | 0.0118 ± 0.00025 | 0.00227 ± 7.3e-05 | 0.00602 ± 0.00021 | 0.00051 ± 8.6e-06 | 0.000685 ± 7.2e-06 | 0.000257 ± 2.7e-06 | 0.000461
12 | KVLKQVHPDTGIS [Unmod H2B variant K V L K Q V H P D T G I S] | 0.00552 ± 0.00019 | 0.00971 ± 0.0005 | 0.00531 ± 0.00011 | 0.0101 ± 0.00011 | 0.000755 ± 1.8e-05 | 0.001655 ± 1.6e-05 | 0.000483 ± 2.8e-05 | 0.00346 ± 0.0011
13 | KRTRKESYSIYIY [Unmod H2B variant K R T R K E S Y S I Y I Y] | 0.015 ± 0.0008 | 0.0228 ± 0.0011 | 0.00716 ± 0.00018 | 0.0159 ± 0.0033 | 0.000529 ± 1.4e-05 | 0.0016 ± 5.3e-05 | 0.000468 ± 1.2e-05 | 0.0011 ± 1.1e-05
14 | APKKGSKKAVTKA [Unmod H2B variant A P K K G S K K A V T K A] | 0.00705 ± 0.00011 | 0.00729 ± 0.00014 | 0.00185 ± 1.9e-05 | 0.00446 ± 0.00013 | 0.000529 ± 1.4e-05 | 0.000571 ± 1.1e-05 | 0.000211 ± 2.2e-06 | 0.000461
15 | KTQKKEGKKRKRT [Unmod H2B variant K T Q K K E G K K R K R T] | 0.0089 ± 0.00018 | 0.0148 ± 0.0025 | 0.003163 ± 1.7e-05 | 0.00857 ± 0.0013 | 0.00068 ± 1.9e-05 | 0.0012 ± 1.2e-05 | 0.000287 ± 5.9e-06 | 0.000865 ± 9e-06
16 | PEPTKSAPAPKKG [Unmod H2B variant P E P T K S A P A P K K G] | 0.006019 ± 5.5e-05 | 0.0126 ± 0.00066 | 0.0173 ± 0.011 | 0.0103 ± 0.0017 | 0.001 ± 0.0001 | 0.00205 ± 0.00015 | 0.000649 ± 1.2e-05 | 0.00115 ± 2e-05
17 | PEPAKSAPAPKKG [Unmod H2B variant P E P A K S A P A P K K G] | 0.00404 ± 8.4e-05 | 0.00971 ± 0.00016 | 0.00346 ± 6.5e-05 | 0.00369 ± 5.6e-05 | 0.000359 ± 3.7e-06 | 0.00097 ± 2e-05 | 0.000408 | 0.000346 ± 3.8e-06
18 | GISSKAMGIMNSF [Unmod H2B variant G I S S K A M G I M N S F] | 0.00856 ± 0.00082 | 0.0227 | 0.00913 ± 0.00027 | 0.0416 ± 0.0056 | 0.00215 ± 0.00023 | 0.00348 ± 0.00045 | 0.000695 ± 1.2e-05 | 0.0011 ± 1.1e-05
19 | PKKGSKKAVTKAQ [Unmod H2B variant P K K G S K K A V T K A Q] | 0.00561 ± 0.00027 | 0.008048 ± 4.3e-05 | 0.00275 ± 0.00016 | 0.00354 ± 0.00011 | 0.000378 ± 7.7e-06 | 0.000628 ± 6.7e-06 | 0.000196 ± 2.1e-06 | 0.000577 ± 6.2e-06
20 | PDPAKSAPAPKKG [Unmod H2B variant P D P A K S A P A P K K G] | 0.0068 ± 0.00035 | 0.00538 ± 0.00012 | 0.00358 ± 0.00019 | 0.004039 ± 3.4e-05 | 0.000868 ± 7.8e-05 | 0.00097 ± 9.9e-06 | 0.000453 | 0.00075 ± 7.9e-06
